Bioassay records from PubChem BioAssay.
Hits are enriched below; roughly 19% of the tested compounds scored in any of these assays.
DT40 TDP1 CPT = DT40-hTDP1 cell growth loss with CPT. chicken DT40 Tdp1-/-;hTDP1 cells + 20 nM CPT, ATP luminescence, 48 h. Potency, µM (doses to about 46.2 µM), without a hit: at the highest dose activity change, negative = growth inhibition, usual class: inhibitors. 12% of 420,000 active. AID 686979; note: potency is the fitted concentration of half-maximal effect; nearly all actives have a fitted effect of over 55% in size
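Chicken DT40 Tdp1-/- cells stably complemented with human TDP1 were seeded at 400 cells/well in medium containing 20 nM camptothecin, exposed to pin-transferred compounds, and grown at 37 °C for at least 48 hr. Viability was read as ATP luminescence.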
ELG1 repair inh = inhibitors of ELG1-dependent DNA repair in HEK293T cells; HEK293T ELG1-luciferase reporter, luminescence, 16 h; DNA damage induced by 5-fluorouridine; Potency, µM (top dose mostly 46.1 µM), without a hit: at the top dose activity change, negative = inhibition, actives largely listed as inhibitors; 2.3% of 330,000 active; note: potency is the fitted concentration of half-maximal effect; nearly all actives have a fitted effect of over 55% in size
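Quantitative HTS, concentration-response format. 2,000 cells/well co-treated with 5-fluorouridine and compound, 16 hr in 5% CO2 at 37 °C; ONE-Glo luminescence read after 30 min.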
DT40 TDP1 no CPT = qHTS for Inhibitors of human tyrosyl-DNA phosphodiesterase 1 (TDP1): qHTS in cells in absence of CPT; DT40 Tdp1-/- hTDP1 cells, no CPT, ATP luminescence, 48 h; Potency, µM (top dose mostly 46.2 µM), for inactives: top-dose activity change, negative = growth inhibition, usual class: inhibitors; 15% of 420,000 active; note: potency is the fitted concentration of half-maximal effect; nearly all actives have a fitted effect of over 55% in size
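Readout: luminescence from CellTiter-Glo after 30 min in the dark at RT. Cells: DT40 Tdp1-/- with stable hTDP1, 400/well. Exposure: compounds alone, ≥48 hr, 37 °C.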
HT1080NT lethal = kills 2HG-producing HT-1080-NT fibrosarcoma cells | HT-1080-NT fibrosarcoma viability, CellTiter-Glo ATP luminescence, 48 h | 1.6% of 360,000 active | Potency, µM (series often up to 46.1 µM), without a hit: top-dose activity, negative = less viability, most hits filed as cytotoxic;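 note: NT is the 2HG producing partner of a matched IDH1 knockdown line; potency is the fitted concentration of half-maximal effect; 0% = DMSO-treated cells and -100% = media-only wells without cells; nearly all actives have a fitted effect of over 55% in size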
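HT-1080-NT; 750 cells/well; 5% FBS RPMI; 48 h compound, 37 degrees C; CellTiter-Glo luminescence; curve fitting and curve-class assignment.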
IL-1B inflam inh = inhibitors of inflammasome signaling (IL-1 beta secretion). THP-1 LPS/ATP IL-1B secretion, AlphaLISA, 16 h; active compounds read low. activity change, % at 57.5 µM. 4.7% of 360,000 active. AID 743279; in the data active = activity change below about -50%; inconclusive = mostly about -30% to -49%
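Secreted IL-1B measured by AlphaLISA bead assay after 16 h compound exposure of THP-1 cells; compounds (final up to 57.5 uM) added 1 h before LPS (250 ng/mL) and ATP (1.25 mM) stimulation; lower signal means less secretion.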
HT1080 IDH1KD tx = HT-1080 IDH1 knockdown cell toxicity (counter line). Potency, µM (titrated, usually from 46.1 µM), for inactives: top-dose activity, negative = toxicity, most hits filed as cytotoxic. 2% of 360,000 active. AID 686971. HT-1080 IDH1 knockdown viability, ATP luminescence, 48 h;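 note: potency is the fitted concentration of half-maximal effect; 0% = DMSO wells and -100% = cell-free medium wells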
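Viability of IDH1-knockdown HT-1080 fibrosarcoma cells was assessed by CellTiter-Glo after 48 h at 37 °C with titrated compound; concentration-effect curves were classified by fit quality and response size.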
Starred values were filed as active, the others as inactive; ? = inconclusive; / = no result shown; ! = not active in a repeat. Unless noted, calls come from the whole dose curve; as a rule, active = well fitted curve in the direction sought with a large enough effect; inconclusive = small, poorly fitted or top-dose-only effect, or another doubt; inactive = no such curve, though single readings can be large; an effect the other way counts as inactive or inconclusive. Unless noted, % is set by controls: 0 for no effect and ±100 for the full control effect.

SMILES	DT40 TDP1 CPT	ELG1 repair inh	DT40 TDP1 no CPT	HT1080NT lethal	IL-1B inflam inh	HT1080 IDH1KD tx
Oc1ccc(Br)cc1C1C=C(c2ccc3c(c2)OCO3)NC(c2ccc(Br)cc2)N1 (centres undefined)	10µM*	/	7.94µM*	/	/	/
CC(C)N1CCc2c(sc(NC(=O)c3ccc(S(=O)(=O)N4CCOCC4)cc3)c2C#N)C1	23.1µM*	0.0%	20.6µM*	-0.3%	-19.6	1.2%
COc1cccc(Nc2nc3ccc(OC)cc3s2)c1	-23.6%	?	?	-3.1%	-172.3*	-19.2%
COc1ccc(-c2cc(C(F)(F)F)nc(SCC(=O)Nc3sc4c(c3C#N)CCC4)n2)cc1	?	?	5.8µM*	16.7%	-7.6	-1.9%
Cc1ccc(NC(=O)C(=O)NCCCN2CCCC2=O)cc1	?	?	1.7%	-9.1%	-1.4	-4.7%
CCCOc1ccc(F)cc1-c1cc(C(=O)NCc2ccco2)[nH]n1	?	/	?	7.9%	-17.2	17.2%
COc1ccccc1N(CC(=O)Nc1ccc(S(=O)(=O)N2CCCCC2)cc1)S(C)(=O)=O	?	?	18.4µM*	-6.9%	-3.2	-10.7%
Cc1ccc(NS(=O)(=O)c2cc3c4c(cccc4c2)C(=O)NC3=O)cc1	?	?	9.2µM*	?	13.6	?
O=S(=O)(c1ccc(Br)cc1)N1CCN(c2cc(-c3ccccc3)nc3ncnn23)CC1	13µM*	?	25.9µM*	13.4%	?	-2.9%
CCOC(=O)C1(CC2CCCCO2)CCN(S(=O)(=O)c2cc(C)cs2)CC1 (centres undefined)	?	9.7%	?	-9.1%	19.5	-14.6%
CC1(C(=O)NS(=O)(=O)c2cccc(F)c2)CCN1C(=O)Cc1cccs1 (centres undefined)	2.8%	/	-5.3%	6.4%	-7.8	17.1%
Cc1ccc(NC(=S)Nc2ccc3nc(-c4ccccn4)c(-c4ccccn4)nc3c2)cc1C	25.9µM*	-11.8%	?	5.3%	-9.2	15.5%
Cn1c(-c2ccncc2)nc2cc(C(=O)N[C@H]3CCCCNC3=O)cc(NC(=O)C3CCC3)c21	-4.4%	/	?	/	/	/
CCOc1ccccc1NC(=O)C1CCCN(S(=O)(=O)c2ccc3c(c2)C(C)(C)C(=O)N3C)C1 (centres undefined)	18.4µM*	-0.9%	?	2.9%	-3.6	-16.0%
COc1ccc(C(=O)/C=C2/C(=O)Nc3ccccc32)c(OC)c1	4.11µM*	0.0%	2.59µM*	18.4µM*	-100.9*	23.1µM*
O=C(Cc1ccc(OCC2CCCCC2)cc1)NO	10µM*	/	11.2µM*	/	/	/
C=CC[C@@H](CC(=O)N(CCO)Cc1ccccc1)C(=O)N[C@@H](COC(=O)[C@H](CC=C)CC(=O)OC(C)(C)C)Cc1c[nH]c2ccccc12	?	?	?	?	-72.2*	?
O=S(=O)(c1ccc(-c2csc(=Nc3ccc(F)cc3)n2CCCCCCO)cc1)N1CCCC1	2.91µM*	/	2.59µM*	/	/	/
CCOC(=O)COc1ccccc1/C=C1\NC(=O)NC1=O	8.9%	0.9%	7.9%	4.2%	-91.1*	24.6%
CCOc1ccc(C2(C)CC(=O)N(C)C2=O)cc1 (centres undefined)	17.1%	-3.4%	5.3%	5.4%	9.4	4.9%
COc1ccc(N(CC(C)C)S(=O)(=O)c2nnc(NC(=O)c3ccco3)s2)cc1	?	12.4%	20.6µM*!	-26.6%	-2.2	-27.6%
COc1ccc(CC(=O)NC2CC(=O)N(c3ccc(C)c(C)c3)C2)cc1OC (centres undefined)	-8.8%	/	-22.4%	/	/	/
CCOC(=O)c1ccc(Nc2nn3c(=O)c4ccccc4nc3s2)cc1	-5.0%	/	-4.6%	/	/	/
O=C(CSc1nc(=O)n(Cc2ccncc2)c2c1CCC2)Nc1cccc(F)c1	-28.0%	/	?	/	/	/
Cn1c(=O)c2c(nc(N3CCN(Cc4ccccc4)CC3)n2CCCc2ccccc2)n(C)c1=O	11.6µM*	11.6µM*	18.4µM*	?	0.0	-12.8%
SMILES	DT40 TDP1 CPT	ELG1 repair inh	DT40 TDP1 no CPT	HT1080NT lethal	IL-1B inflam inh	HT1080 IDH1KD tx
CC1CCC(NC(=O)CN2C(=O)c3cccnc3Oc3ccc(Cl)cc32)CC1 (centres undefined)	-25.2%	?	-2.9%	0.1%	27.3	0.7%
Cc1ccc(S(=O)(=O)N2CCN(C(=O)[C@H](Cc3ccccc3)NC(=O)c3ccco3)CC2)cc1C	?	-20.9%	16.4µM*	-2.6%	-5.9	-13.5%
NC(CCc1ccccc1)c1csc(Nc2ccc(C(=O)NCCO)cc2)n1 (centres undefined)	?	/	23.1µM*	-10.6%	-15.1	-29.4%
CCCc1cnc(N2CCN(C(=O)c3ccc(OC)cc3)CC2)nc1	?	-26.1%	?	-23.7%	31.0	-0.8%
COc1ccc(CCN(C(=O)c2cccc(F)c2)C2CC(=O)N(c3ccc(OC)cc3)C2=O)cc1 (centres undefined)	-17.4%	-13.4%	?	3.1%	-4.7	11.2%
O=C(Nc1cccc(F)c1)N1CCCC2(CCN(C(=O)c3cnccn3)CC2)C1	17.1%	/	-0.9%	/	/	/
COc1ccc2c(c1)c1nnc(SCCN3CCOCC3)nc1n2C	?	/	15.8µM*	-5.4%	/	-8.8%
O=C1C2C3C=CC(C3)C2C(=O)N1c1cccnc1 (centres undefined)	-8.4%	/	1.4%	13.2%	15.2	0.0%
O=C1CCC(C(=O)OCC(=O)N2N=C3/C(=C\c4ccccc4)CCCC3C2c2ccccc2)N1 (centres undefined)	?	/	20.6µM*	-7.5%	7.5	-12.9%
Cc1ccc(N(CC(=O)Nc2ccc(Br)cc2)S(=O)(=O)c2cccs2)cc1	-7.9%	/	-22.7%	/	/	/
COc1cccc(/C=N/N=C(\N)c2nonc2N)c1O	0.0065µM*	?	0.92µM*	?	-22.1	-20.8%
COc1ccc(CN2C[C@@H](CO)O[C@@H](n3cnc4c(N(C)C)ncnc43)C2)cc1	-0.5%	/	-20.2%	17.4%	2.4	1.3%
CC(=O)Nc1cccc(-c2nc3ccccc3n2C(C)C(=O)NC(C)(C)C)c1 (centres undefined)	?	/	-18.2%	13.8%	67.4	11.9%
Cc1ccccc1-n1nc(-c2cccnc2)cc1C(=O)NN	-0.6%	-3.6%	-10.0%	0.6%	20.7	5.6%
